Screening data: PubChem BioAssay, Broad Institute
In the library only some 3.4% were active in any assay of this set; here they are far more common.
Vif imaging: HIV Vif inhibition. HEK293T cells, Vif self-association by quenched fluorescence, imaging, 24 h. inhibition, % at 7.49 µM. 340,000 tested, 0.35% active. AID 602346; in the data active = inhibition above about 50%, passing the limit was not always enough; inconclusive = no clear call, values can overlap the other calls; inactive = below about 31%
HSF1 inhib: HSF1 inhibition. NIH3T3-HGL HSE-luciferase, MG132-induced, luminescence 8 h; active compounds read low. activity change, negative = inhibition, % at 7.5 µM (by protocol). 300,000 tested, 0.77% active. AID 2098;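 active = more than half of replicate wells show activity change below -50%, luminescence cut by over half; inconclusive = some wells, but at most half, below -50%; inactive = no replicate well below -50%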;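 note: luciferase reports HSF-1 transcriptional activity via heat shock element; 0% = median of DMSO wells and -100% = zero luminescence signal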
esBAF inh: blocks esBAF chromatin remodeling in mouse ES cells. 350,000 tested, 2% active. reporter increase, % at 12.5 µM. Bmi1-luciferase knock-in reporter, 24 h; 100% = twice the neutral-well signal; in the data active = activation above about 40%; inconclusive = no clear call, values can overlap the other calls;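 note: 0% = median of the plate's neutral control wells and 100% = double that signal; a rise in the Bmi1 reporter signal indicates esBAF inhibition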
HSF-1 act: increases HSF-1 driven luciferase reporter signal. AID 504408. NIH3T3-HGL HSF-1 luciferase reporter, MG132, 8 h; 100% = twice DMSO control signal. 300,000 tested, 1.7% active. activation, % at 9 µM;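 active = mean replicate activation of at least 50% with a set share of replicates each reaching 50%; inconclusive = only one of those two conditions met; inactive = mean below 50% and too few replicates reaching it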;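 note: 0% = median of the neutral control wells and 100% = twice that signal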
The depositor's hits bear a star; ? = inconclusive; nt = no result shown.

SMILES | Vif imaging | HSF1 inhib | esBAF inh | HSF-1 act
O=C(COc1ccc(Br)cc1Cl)NC1CCCCC1 | -3 | 32 | nt | 36
Cc1ccc(-c2nc(N)n(C(=O)c3cccnc3)n2)cc1 | -5 | 20 | 43* | 31
O=C(N/N=C/c1ccc(Cl)c([N+](=O)[O-])c1)c1ccc2c(c1)OCCO2 | -2 | nt | 7 | nt
COc1ccc(NC(=O)c2cc(=O)c3ccccc3o2)cn1 | 8 | nt | 2 | nt
CCc1cc(=O)oc2c(CNCc3ccccc3F)c(O)c(Cl)cc12 | -3 | 13 | -4 | 64*
CC(C)NC(=O)Nc1cccc2c1O[C@@H](CN(C)S(=O)(=O)c1cccs1)[C@H](C)CN([C@H](C)CO)C2=O | nt | nt | -5 | nt
C[C@@H]1CN([C@@H](C)CO)C(=O)Cc2cc(NC(=O)Cc3ccccc3)ccc2O[C@H]1CN(C)S(=O)(=O)c1cccs1 | nt | nt | -3 | nt
O=C(Nc1ccc(CN2CCOCC2)cc1)c1ccc2ccccc2c1 | -11 | 7 | 61* | 35
O=C(Nc1ccc(F)cc1)Nc1csc2ccccc12 | -6 | 41 | nt | 61*
CCOc1ccccc1NC(=O)/C(C#N)=C/c1c(C)nn(-c2ccc(F)cc2)c1Cl | -44 | -3 | nt | 19
CCOC(=O)c1[nH]c2ccc(OC)cc2c1NC(=O)c1ccccc1C(=O)O | -18 | 15 | nt | 28
C[C@@H]1CN([C@H](C)CO)C(=O)Cc2cc(NS(=O)(=O)c3cccs3)ccc2O[C@@H]1CN(C)S(=O)(=O)c1cccs1 | nt | nt | 1 | nt
Cc1noc(C)c1C(=O)Nc1nc(-c2cc(F)ccc2F)cs1 | -1 | nt | 74* | nt
COc1ccc(NC(=O)c2coc(C)c2)cc1 | -18 | 3 | 74* | 25
C[C@H](CO)N1C[C@H](C)[C@@H](CN(C)S(=O)(=O)c2ccc(F)cc2)Oc2ccc(NC(=O)CCN3CCOCC3)cc2CC1=O | nt | nt | 0 | nt
COc1ccc(NC(=O)c2cccc(OC(F)F)c2)cc1Cl | -2 | 16 | 57* | 28
Oc1[nH]c2ccccc2c1N=Nc1cccc(Cl)c1 | ? | 37 | 52* | 69*
CCOC(=O)CN(C)Cc1cn[nH]c1-c1ccc2cc(OC)ccc2c1 | -2 | 16 | 25 | 18
O=C(N/N=C/c1c[nH]c2ccccc12)c1ccc2c(c1)OCCO2 | -4 | -43 | 51* | -49
O=C(Cc1ccccc1F)Nc1ccc(SC(F)F)cc1 | -7 | 27 | nt | 59*
O=C(NC(=S)Nc1ccccc1O)c1ccc(Cl)cc1Cl | -11 | 57 | 35 | 76*
COCCOC1CCN(C(=O)c2cc(COc3ccc(-n4cncn4)cc3)on2)CC1 | -4 | -15 | -1 | -12
CC(SC1=NCCS1)C(=O)Nc1nnc(-c2ccc(Cl)cc2)s1 (stereo unspecified) | nt | 2 | 43* | -10
CCn1c2ccccc2c2nc3cc(OC)c(OC)cc3nc21 | -22 | 18 | 49* | 2
CCCN(C)C[C@@H]1Oc2cc(C#Cc3cccc(F)c3)ccc2S(=O)(=O)N([C@H](C)CO)C[C@@H]1C | nt | nt | -2 | nt
SMILES | Vif imaging | HSF1 inhib | esBAF inh | HSF-1 act
N#Cc1ccccc1NC(=S)NC(=O)c1cccs1 | -14 | 9 | 45* | 32
COc1ccc(NC(=O)Nc2ccc3c(c2)C(=O)N([C@H](C)CO)C[C@@H](C)[C@@H](CN(C)C(=O)NC2CCCCC2)OCCCC[C@H](C)O3)cc1 | nt | nt | -1 | nt
N#C/C(=C\c1cccnc1)c1nc2c(s1)CCCC2 | -14 | 71 | nt | 107*
CCOc1ccc(/C=N/N(C)c2ccccc2)cc1OC | nt | 51 | 86* | 73*
C[C@@H]1CN([C@H](C)CO)C(=O)c2cccc(NS(=O)(=O)c3cn(C)cn3)c2O[C@H]1CN(C)C | nt | nt | -2 | nt
CCOc1ccc(NC(=O)COC(=O)C2(C)CC2(Cl)Cl)c([N+](=O)[O-])c1 (stereo unspecified) | -4 | -53* | nt | -62
O=C(CN1C(=O)c2ccccc2S1(=O)=O)N1CCCCC1 | 7 | 11 | -2 | 54*
COc1ccc(N2CCN(CCCn3c(=S)[nH]c4ncccc4c3=O)CC2)cc1 | 5 | -56* | nt | -64
O=C(Nc1ccc2c(c1)CCCN2C(=O)c1ccco1)c1cc([N+](=O)[O-])ccc1Cl | -10 | 65 | 2 | 74*
COCCNC(=O)C(c1ccncc1)N(C(=O)c1sc(C)nc1C)c1cccc(C)c1 (stereo unspecified) | 5 | 32 | nt | 75*
Cc1ccccc1OCCCC(=O)Nc1ccccc1C(F)(F)F | -8 | 38 | -6 | 91*
O=C(Cn1cc(SCc2ccccc2Cl)c2ccccc21)N1CCOCC1 | -8 | 29 | 82* | 44
C=CCOc1ccccc1C(=O)/C=C1/C(=O)Nc2ccccc21 | -3 | 99 | -4 | 113*
COc1ccccc1-c1cnc2c(c1)C(=O)N([C@@H](C)CO)C[C@H](C)[C@@H](CN(C)C(=O)c1cccnc1)O2 | nt | nt | -2 | nt
CCN(CC)c1ccc(/C=C2\SC(=O)N(C(C)C)C2=O)o1 | nt | 247 | 16 | 295*
O=[N+]([O-])c1ccc(Cl)c(/C=N/n2c(-c3ccncc3)n[nH]c2=S)c1 | -1 | 155 | 0 | 243*
C[C@@H]1CN([C@@H](C)CO)C(=O)c2cccc(NC(=O)c3cnccn3)c2O[C@@H]1CN(C)Cc1ccccc1 | nt | nt | -7 | nt
Cc1ccc(NC(=O)C2C(=O)N(CCO)C3(C)CC2c2ccccc2O3)cc1 (stereo unspecified) | -12 | -9 | 35 | -20
CCOC(=O)COc1ccc(/C=C2/SC(=Nc3ccccc3)N(Cc3cccnc3)C2=O)cc1OC | ? | 28 | -1 | 64*
O=C(Nc1ccc(-c2ccccc2)cc1)[C@H]1[C@H](CO)[C@H]2Cn3c(cccc3=O)[C@H]2N1CC1CCCCC1 | nt | nt | 3 | nt
C[C@@H]1CN([C@H](C)CO)C(=O)c2cc(NS(=O)(=O)c3cccs3)ccc2O[C@@H]1CN(C)C(=O)Nc1ccc2c(c1)OCO2 | nt | nt | 5 | nt
O=C1/C(=C/c2cccs2)SC(=S)N1CCC(=O)N1CCCCC1CCO (stereo unspecified) | -4 | 0 | 60* | 2
CS(=O)(=O)Nc1ccc2c(c1)[C@@H]1C[C@H](CC(=O)N3CCCCC3)O[C@H](CO)[C@@H]1O2 | nt | nt | 1 | nt
C[C@@H]1CCCCO[C@@H](CN(C)Cc2ccccc2)[C@H](C)CN([C@H](C)CO)C(=O)c2cc(NC(=O)c3ccccc3)ccc2O1 | nt | nt | -8 | nt
N#Cc1ccc(/C=C(\C(=O)C(=O)O)c2ccc3ccccc3n2)cc1 | -9 | 30 | 32 | 34
SMILES | Vif imaging | HSF1 inhib | esBAF inh | HSF-1 act
N#C/C(=C(/O)CN1CCCCC1)c1nc(-c2ccc(Cl)cc2)cs1 | -1 | nt | 60* | nt
O=C(Nc1ccc(N2CCCC2)cc1)c1cc2ccccc2o1 | 0 | 8 | 43* | 48
CC(C)NC(=O)N(C)C[C@@H]1Oc2ncc(-c3cncnc3)cc2C(=O)N([C@@H](C)CO)C[C@@H]1C | nt | nt | -6 | nt
C=CCOn1c(=O)c(-c2cc3ccccc3o2)[n+]([O-])c2ccccc21 | 8 | 13 | 54* | 37
COc1ccc(S(=O)(=O)N(C)C[C@@H]2OCCCC[C@@H](C)Oc3ccc(NC(=O)Nc4ccccc4)cc3C(=O)N([C@H](C)CO)C[C@H]2C)cc1 | nt | nt | 2 | nt
CC(C)C#Cc1ccc([C@H]2[C@@H](CO)N(C(=O)C3CCOCC3)[C@H]2C#N)cc1 | nt | nt | 4 | nt
NNC(=S)NC1CC2CC1C1C=CCC21 (stereo unspecified) | 3 | -54* | -8 | -63
